# Measurements taken from the supplement of paper PMC6555819.
# Tested on: PPARg:RXRa IVT, anti-PPARg (NR concentration 270 nM, RXRa partner concentration 90 nM)
# Assay: PBM binding z-score (relative to random genomic background probes); higher = stronger binding; sequences stand for … in GC…GCGATTGACAGCGTAGAATGAAGG
# Summary of the method: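 Antibodies against each partner of ligand-free nuclear receptor dimers (one per run) detected binding on custom Agilent 4×180K protein-binding microarrays after 1 h incubation. The double-stranded probes had 34-nt variable regions carrying direct-repeat seeds, single-nucleotide variants, half-site ablations and random human genomic background sequences. Binding z-scores, from regression-normalized fluorescence, use the random background probes as reference.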
row,Sequence,PBM binding z-score
1,ACAGACAGGTGATGAAGCTAACTCAGGCTATCAT,-0.28
2,GCATATAGGTAATACAAGGTAAAAGTCCGATTGT,2.51
3,TCTGGGAGGACACGAAAGGTCAGAGCTCGACATC,1.89
4,CCGACTGGGGCAAAGTTACCATAACGCACAGCCA,3.42
5,AGAATGAGGTTAAGATGAGGGAAACAGAATACAT,2.39
6,ATATGTAGATTATCGGGTCATTCAGTTTGCGCAT,2.72
7,TCATATTGGTAAAGGTGAAAGTCGAACGATATGA,1.69
8,TCTCGGAGCACACGAAGGTCAGAGCTTTCCAGAG,0.198
9,CAAACTAGGTCAAGAGATCAAAGTCCGCTTCCCG,8.28
10,ATCGAAAGGTCGAGGGTGAGTATACCCACCCGAA,1.94
11,CAGCCTAGGTCAGGGCCAGTATTGGAGGAACGTT,1.29
12,ATCGAAAGGTCGAAGGTGAGTGTACCCACCCGAA,2.32
13,CGAACTAGGTTAAGGACAGTGAATCTCCGCACGC,5.67
14,TCATATAGGTAATACAGGTGAAAGCCGGCATCTA,3.6
15,CCTGCTAGGTCATCGTCAGCTAATCTACAGTATG,3.59
16,TCTTGGAGATCAACAGGAGGTTAAGAAAGATCGA,0.364
17,GCGACTGGGGCAAAGCAGGTTACCATAAGGTTGG,3.61
18,TAGCCTAGGTCATGGACCAGTATACCACGCGAAC,3.14
